A number with no mark means an inactive call. Records with an inconclusive call do not appear. Calls of active or inactive are those of the source. Unless noted, the call rests on the fitted dose curve; in most records, active means well fitted curve in the direction sought with a large enough effect in the repeat runs; inconclusive means weak or mixed curves; inactive means no such curve, though single readings can be large; an effect the other way counts as inactive or inconclusive.

A short description of assay [1]: qHTS assay to identify small molecule antagonists of the androgen receptor (AR) signaling pathway using the MDA cell line in the presence of 0.5 nM R1881 - cell viability counter screen (AID 1259242). Further: nearly all actives have a fitted effect of over 45% in size. A digest of the protocol:
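qHTS format. MDA-kb2 (MMTV-luc, AR/GR responsive) + cpd + 0.5 nM R1881 final, 16 hr 37C/0% CO2 → CellTiter-Fluor 30 min → fluorescence intensity.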
For orientation: Quantitative high-throughput screening tests each substance at several concentrations.

Assay [2] concerns the target Estrogen receptor (Homo sapiens) (UniProt P03372). The experiment in a line: qHTS assay to identify small molecule antagonists of the estrogen receptor alpha (ER-alpha) signaling pathway using the BG1 cell line in the presence of 0.1 nM 17-beta-estradiol (AID 1259244). Further: nearly all actives have a fitted effect of over 50% in size. The method in brief:
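Reporter is a stably transfected luciferase under four estrogen responsive elements in VM7Luc4E2 cells expressing native full-length ER-alpha; inhibition of 0.1 nM (final) 17beta-estradiol-driven signal over 22 h is read by luminescence.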

The nature of assay [3]: qHTS assay to identify small molecule HDAC inhibitors (AID 1259364). Further: potency means the concentration at half of the fitted maximal effect.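 Further: wild-type HCT-116 cells with endogenous class I/II HDAC activity; nearly all actives have a fitted effect of over 45% in size.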 On activity change, negative = inhibition: top concentration of the series differs between compounds. A digest of the protocol:
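Quantitative high-throughput format: overnight-seeded HCT-116 cells got compounds for 2 hr at 37C; HDAC-Glo I/II reagent added, 30 min RT, luminescence measured.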

The nature of assay [4]: qHTS assay to identify small molecule HDAC inhibitors - cell viability counter screen (AID 1259365). Further: series mostly up to about 92 µM; nearly all actives have a fitted effect of over 50% in size. The method in brief: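 Cytotoxicity was gauged in wild-type HCT-116 cells after a brief 2hr treatment with DMSO-dissolved compounds at 37C and 5% CO2, using CellTiter-Glo luminescence developed for 30min at room temperature.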
The nature of assay [5]: qHTS assay to identify small molecule agonists of the sonic hedgehog signaling (Shh) pathway - cell viability counter screen (AID 1259366). Further: nearly all actives have a fitted effect of over 50% in size. The method in brief:
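Stable Gli1-Luc NIH/3T3 clone, 2,000 cells/well. Compound exposure 24hr at 37C. Read-out: CellTiter-Fluor fluorescence.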

The nature of assay [6]: qHTS assay to identify small molecule antagonists of the sonic hedgehog signaling (Shh) pathway - cell viability counter screen (AID 1259367). Further: nearly all actives have a fitted effect of over 55% in size. A digest of the protocol:
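Conditioned medium drove Shh signaling in 3T3 Gli1-Luc cells exposed to compounds at 37C and 5% CO2. Viability was determined from CellTiter-Fluor fluorescence, with reagent incubated 1 hr after 23 hr of treatment.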

Assay [7] is described as follows: qHTS assay to identify small molecule agonists of the sonic hedgehog signaling (Shh) pathway (AID 1259368; calls by dose curve;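 further: NIH/3T3-derived 3T3Gli1-Luc cells carrying a stable Gli1-driven firefly luciferase reporter; series mostly up to about 92 µM; nearly all actives have a fitted effect of over 15% in size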). The method in brief: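 Quantitative high-throughput format using a Gli1-driven firefly luciferase reporter line derived from NIH/3T3 cells. After a 24 hr compound treatment at 37 C and 5% CO2, luminescence reported Gli1 response element activity.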
Assay [8] in a line: qHTS assay to identify small molecule antagonists of the sonic hedgehog signaling (Shh) pathway (AID 1259369; calls by dose curve; further: nearly all actives have a fitted effect of over 45% in size). A digest of the protocol: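 Stable Gli1-Luc reporter NIH/3T3 clone; quantitative HTS in stimulated mode with conditioned medium. Luminescence measured after 24hr compound treatment at 37 C.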
The target of assay [9] is Estrogen receptor beta (Homo sapiens) (UniProt Q92731). The assay is described as follows: qHTS assay to identify small molecule agonists of the estrogen receptor beta (ER-beta) signaling pathway (AID 1259377; active means well fitted activation curve with a large enough effect in the signal ratio in the repeat runs, not every such curve was filed as active; the % refers to the signal ratio). A digest of the protocol:
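Measured by fluorescence intensity from a B/G FRET beta-lactamase substrate (2 h, room temperature) in ER-beta-UAS-bla HEK293T cells treated with DMSO-dissolved compounds for 16 hr at 37C and 5% CO2.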

Assay [10] shares this target. The assay is described as follows: qHTS assay to identify small molecule antagonists of the estrogen receptor beta (ER-beta) signaling pathway (AID 1259378; active means well fitted inhibition curve with a large enough effect in the signal ratio in the repeat runs, not every such curve was filed as active; the % refers to the signal ratio). A digest of the protocol: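 ER-beta-UAS-bla HEK293T (GripTite) cells in 2% charcoal-stripped FBS medium were preincubated 6 hr at 37C, dosed with compound, then stimulated with 1 nM E2 (final) for 16 hr; beta-lactamase reporter read by B/G FRET fluorescence after 2 hr substrate loading.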

Assay [11] is described as follows: qHTS assay to identify small molecule agonists of the androgen receptor (AR) signaling pathway in the presence of an antagonist - cell viability counter screen (AID 1259379).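 Further: MDA-kb2 human breast cancer cells carrying an MMTV luciferase reporter; series mostly up to about 92 µM; nearly all actives have a fitted effect of over 25% in size.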 The method in brief: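 Nilutamide-containing (3.0uM final) MDA-kb2 cultures, 3,000 cells/well, were treated with compounds across 15 concentrations. After 16 hr at 37C with no CO2, cell viability was determined by CellTiter-Fluor fluorescence in the luciferase assay wells.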

Assay [12] can be described thus: qHTS assay to identify small molecule agonists of the estrogen receptor beta (ER-beta) signaling pathway - cell viability counter screen (AID 1259380). Further: nearly all actives have a fitted effect of over 30% in size. A digest of the protocol:
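Steps: plate ER-beta-UAS-bla HEK293T cells, rest 6 hr; add compounds in DMSO; incubate 16 hr at 37C, 5% CO2; add FRET substrate 2 hr; add CellTiter-Glo, wait 30 min at room temperature; read luminescence.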

Assay [13] in a line: qHTS assay to identify small molecule antagonists of the estrogen receptor beta (ER-beta) signaling pathway - cell viability counter screen (AID 1259382). Further: series mostly up to about 92 µM; nearly all actives have a fitted effect of over 55% in size. A digest of the protocol:
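Viability is scored by CellTiter-Glo luminescence (30 min, room temperature) in ER-beta-UAS-bla HEK293T wells already read for reporter fluorescence. Compound exposure lasts 16 hr at 37C alongside 1nM 17-beta-estradiol in charcoal-stripped serum medium.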

Assay [14] addresses Estrogen receptor (Homo sapiens) (UniProt P03372). The experiment in a line: qHTS assay to identify small molecule agonists of the estrogen receptor alpha (ER-alpha) signaling pathway in the presence of an antagonist (AID 1259383; calls by dose curve; further: top concentration of the series differs between compounds; nearly all actives have a fitted effect of over 15% in size). The method in brief: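 Readout was ERE-driven luciferase luminescence in VM7Luc4E2 cells, which express full-length ER-alpha endogenously. Compounds were tested at 15 concentrations for 22hr alongside 10.0nM ICI-182,780 (final concentration).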

Assay [15] can be described thus: qHTS assay to identify small molecule agonists or antagonists of the thyroid stimulating hormone receptor (TSHR) signaling pathway - wild type cell line counter screen (AID 1259384; calls by dose curve). The method in brief: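 Wild-type HEK293 cells were plated 18 h at 37 C/5% CO2, pin-dosed with compound plus Ro20-1724 medium, held 30 min at room temperature, then given cAMP-d2 and anti-cAMP-cryptate; fluorescence was read after 1 h. Fifteen concentrations, triplicate.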

Assay [16] has as its target Thyrotropin receptor (Homo sapiens) (UniProt P16473). The assay is described as follows: qHTS assay to identify small molecule antagonists of the thyroid stimulating hormone receptor (TSHR) signaling pathway (AID 1259385; calls by dose curve; further: nearly all actives have a fitted effect of over 20% in size). A digest of the protocol: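 TSHR-HEK293 cells were plated and held 18 h at 37C/5% CO2, then given compound plus Ro20-1724 and stimulated with TSH at 1.5 ng/mL final. After 30 min at room temperature, cAMP was detected with cAMP-d2/anti-cAMP-cryptate (1 h) by fluorescence.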

Assay [17] in a line: qHTS assay to identify small molecule agonists of the estrogen receptor alpha (ER-alpha) signaling pathway in the presence of an antagonist - cell viability counter screen (AID 1259386).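 Further: series mostly up to about 92 µM; cells exposed to compounds for 22 h at 37 °C before the viability read; nearly all actives have a fitted effect of over 30% in size.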 A digest of the protocol:
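In this counter screen, compound effects on VM7Luc4E2 viability were tested in the presence of the antagonist ICI-182,780 at 10.0nM final. Compounds were dosed at 15 concentrations, exposure lasted 22hr, and the CellTiter-Fluor signal was read.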

The nature of assay [18]: qHTS assay to identify small molecule phospholipidosis (PLD) inducers (AID 1259344; active means well fitted curve in the direction sought with a large enough effect; an effect the other way counts as inactive or inconclusive). The method in brief:
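After 4 h attachment on collagen I, HepG2 cells were dosed with compound alongside LipidTOX Red, kept 24 h at 37 C, fixed, and imaged for lamellar phospholipid pits.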

In assay [19] the target is Androgen receptor (Homo sapiens) (UniProt P10275). The experiment in a line: qHTS assay to identify small molecule antagonists of the androgen receptor (AR) signaling pathway using the MDA cell line in the presence of 0.5 nM R1881 (AID 1259243). Further: nearly all actives have a fitted effect of over 50% in size. The method in brief: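 Antagonist mode quantitative HTS in MDA-kb2 MMTV-luciferase cells, agonist R1881 at 0.5 nM final, 16 hr exposure at 37C and 0% CO2, luminescent detection.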

Assay [20] shares this target. The assay is described as follows: qHTS assay to identify small molecule agonists of the androgen receptor (AR) signaling pathway in the presence of an antagonist (AID 1259381; calls by dose curve; further: nearly all actives have a fitted effect of over 15% in size). The method in brief: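 Reporter-gene luminescence from MDA-kb2 cells exposed 16hr at 37C (0% CO2) to 15-point compound titrations with 3.0uM final nilutamide as AR antagonist.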
On the % scale 0 is the no-effect control and ±100 the full control effect.

Estrogen receptor (Homo sapiens), sequence (P03372 whole entry, looked up): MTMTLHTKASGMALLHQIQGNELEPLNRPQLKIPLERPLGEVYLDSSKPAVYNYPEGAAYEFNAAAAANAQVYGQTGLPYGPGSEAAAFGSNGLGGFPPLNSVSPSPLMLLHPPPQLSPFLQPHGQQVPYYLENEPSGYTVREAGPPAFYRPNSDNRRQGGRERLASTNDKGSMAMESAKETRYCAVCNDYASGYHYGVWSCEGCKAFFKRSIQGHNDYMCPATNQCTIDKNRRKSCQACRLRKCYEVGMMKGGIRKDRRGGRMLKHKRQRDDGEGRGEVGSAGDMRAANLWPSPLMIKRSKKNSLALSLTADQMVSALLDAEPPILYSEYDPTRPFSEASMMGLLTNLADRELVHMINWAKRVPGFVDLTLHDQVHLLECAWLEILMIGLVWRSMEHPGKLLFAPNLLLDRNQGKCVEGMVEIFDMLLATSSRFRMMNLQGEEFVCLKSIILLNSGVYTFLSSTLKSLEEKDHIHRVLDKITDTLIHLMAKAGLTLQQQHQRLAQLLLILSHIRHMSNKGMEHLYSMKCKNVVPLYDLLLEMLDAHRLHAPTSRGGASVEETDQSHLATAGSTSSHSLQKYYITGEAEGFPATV
Estrogen receptor beta (Homo sapiens), sequence (Q92731 whole entry, looked up): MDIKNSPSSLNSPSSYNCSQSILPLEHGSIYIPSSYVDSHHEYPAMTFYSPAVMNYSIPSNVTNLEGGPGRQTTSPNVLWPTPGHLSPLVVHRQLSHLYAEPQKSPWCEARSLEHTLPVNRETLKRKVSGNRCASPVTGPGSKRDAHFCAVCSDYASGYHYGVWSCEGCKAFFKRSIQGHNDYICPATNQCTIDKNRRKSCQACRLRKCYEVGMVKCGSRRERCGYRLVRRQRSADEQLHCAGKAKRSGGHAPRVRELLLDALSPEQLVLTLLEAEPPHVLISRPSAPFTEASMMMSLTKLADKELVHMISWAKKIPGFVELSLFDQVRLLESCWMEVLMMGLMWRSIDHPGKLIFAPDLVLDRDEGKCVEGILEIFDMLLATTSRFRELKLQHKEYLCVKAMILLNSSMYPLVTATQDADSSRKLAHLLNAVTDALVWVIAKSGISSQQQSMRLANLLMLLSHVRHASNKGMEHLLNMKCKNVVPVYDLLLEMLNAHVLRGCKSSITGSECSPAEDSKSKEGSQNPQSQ
Thyrotropin receptor (Homo sapiens), sequence (P16473 whole entry, looked up): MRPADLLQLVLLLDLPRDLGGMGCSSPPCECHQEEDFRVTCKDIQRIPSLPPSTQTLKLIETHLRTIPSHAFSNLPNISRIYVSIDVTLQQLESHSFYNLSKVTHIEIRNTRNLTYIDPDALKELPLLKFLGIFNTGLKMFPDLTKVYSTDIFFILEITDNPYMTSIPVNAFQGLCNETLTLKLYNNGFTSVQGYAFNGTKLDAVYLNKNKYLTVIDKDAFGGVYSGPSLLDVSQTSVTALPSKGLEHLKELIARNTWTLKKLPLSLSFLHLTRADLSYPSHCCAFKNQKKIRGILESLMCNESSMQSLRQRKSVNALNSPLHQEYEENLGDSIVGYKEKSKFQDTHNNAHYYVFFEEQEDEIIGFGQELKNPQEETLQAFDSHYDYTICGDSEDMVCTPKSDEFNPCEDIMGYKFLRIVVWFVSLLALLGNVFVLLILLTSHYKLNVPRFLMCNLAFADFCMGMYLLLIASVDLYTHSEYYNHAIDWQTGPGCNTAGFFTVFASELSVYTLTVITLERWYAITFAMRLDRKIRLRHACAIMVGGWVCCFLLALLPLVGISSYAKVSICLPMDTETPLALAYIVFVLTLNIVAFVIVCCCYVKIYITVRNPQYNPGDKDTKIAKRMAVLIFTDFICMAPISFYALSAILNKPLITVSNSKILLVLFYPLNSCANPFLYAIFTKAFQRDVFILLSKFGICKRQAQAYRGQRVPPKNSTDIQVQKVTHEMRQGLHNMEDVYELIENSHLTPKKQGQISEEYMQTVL
Androgen receptor (Homo sapiens), sequence (P10275 whole entry, looked up): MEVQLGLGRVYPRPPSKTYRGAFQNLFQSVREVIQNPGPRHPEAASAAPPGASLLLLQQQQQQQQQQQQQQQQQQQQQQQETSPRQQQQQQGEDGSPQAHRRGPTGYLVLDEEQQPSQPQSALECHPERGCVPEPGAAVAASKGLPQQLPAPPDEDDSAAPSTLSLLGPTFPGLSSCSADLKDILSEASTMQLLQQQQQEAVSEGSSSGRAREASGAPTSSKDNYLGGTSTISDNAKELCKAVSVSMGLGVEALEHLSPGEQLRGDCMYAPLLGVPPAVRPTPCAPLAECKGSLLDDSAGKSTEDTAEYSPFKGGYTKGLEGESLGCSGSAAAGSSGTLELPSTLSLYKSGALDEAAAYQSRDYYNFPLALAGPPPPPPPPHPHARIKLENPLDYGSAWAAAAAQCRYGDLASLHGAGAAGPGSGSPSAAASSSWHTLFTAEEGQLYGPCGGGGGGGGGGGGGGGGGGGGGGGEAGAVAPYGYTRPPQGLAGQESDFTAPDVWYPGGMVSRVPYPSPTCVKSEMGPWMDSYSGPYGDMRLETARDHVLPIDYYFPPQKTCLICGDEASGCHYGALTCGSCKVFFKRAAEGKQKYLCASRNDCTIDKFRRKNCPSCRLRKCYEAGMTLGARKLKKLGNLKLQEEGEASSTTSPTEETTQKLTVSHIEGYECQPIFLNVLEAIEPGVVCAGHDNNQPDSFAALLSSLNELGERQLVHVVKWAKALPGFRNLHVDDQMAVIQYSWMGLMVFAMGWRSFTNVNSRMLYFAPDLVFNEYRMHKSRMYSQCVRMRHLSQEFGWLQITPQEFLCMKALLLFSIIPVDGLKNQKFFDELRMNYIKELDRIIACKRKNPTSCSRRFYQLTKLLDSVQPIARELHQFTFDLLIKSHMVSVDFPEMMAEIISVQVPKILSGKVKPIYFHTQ

For the compound `CC1(C)C(=O)NC(=O)NC1=O`, the result in assay [1], in assay [4], in assay [7] and in [9] was inactive. Further, the Potency result in [2], in assay [3], in [5], in assay [6], in assay [8] and in assay [10] was “inactive” each time. For the same compound, the Potency result in [11], in [12], in assay [13], in assay [14], in assay [15] and in assay [16] was “inactive” throughout. For the same compound, the Potency entry in assay [17] was “inactive”.

As for `CCCCc1c(C)nc(NCC)[nH]c1=O`, the result in assay [1], in assay [4], in [7] and in assay [9] was inactive. In addition, the Potency result in assay [2], in [3], in assay [5], in [6], in assay [8] and in assay [10] was “inactive” throughout. The Potency result in assay [11], in assay [12], in assay [13], in assay [14], in assay [15] and in assay [16] was “inactive” throughout.

On to `O=c1oc2ccccc2c(O)c1C1CCCc2ccccc21` (stereo not given), for which the result in assay [1], in assay [4], in assay [7] and in assay [9] was inactive. Also, the Potency entry in assay [2], in assay [3], in assay [5], in assay [6], in assay [8] and in assay [10] was “inactive” in each case. Also, the Potency entry in assay [11], in assay [13] and in assay [14] was “inactive” each time.

For `CC(=O)[C@H]1CC[C@H]2[C@@H]3CC[C@H]4C[C@H](O)CC[C@]4(C)[C@H]3C(=O)C[C@]12C`, the result in assay [1], in assay [18], in [4], in assay [7] and in assay [9] was inactive. Besides, the Potency entry in assay [2], in assay [5], in assay [6], in assay [8], in assay [10] and in [11] was “inactive” each time. For the same compound, the Potency entry in assay [13], in [14] and in assay [17] was “inactive” each time.

For `O=C1c2ccccc2C(=O)c2ccccc21`, the viability change, negative = cytotoxic in assay [1] was 3.34% [at 19 µM]; in assay [5] it was 1.77% [at 19 µM]; in [6], -0.095% [at 19 µM]. Further, the activity change, negative = inhibition in assay [2] is 34.1% [at 19 µM]; in [8] it was 17.7% [at 19 µM]; in assay [16], -0.629% [at 19 µM]. Further, the call in assay [18] was inactive. The Potency in assay [3] was 3.66 µM (active). The activity change, negative = cytotoxicity was -0.295% [at 19 µM] in assay [4], -1.61% [at 19 µM] in assay [11], 3.21% [at 19 µM] in assay [12] and -0.678% [at 19 µM] in [13]. In addition, the activity change in [7] is 1.5% [at 18.9 µM]. The activation is 1.09% [at 19 µM] in assay [9] and 5.54% [at 19 µM] in [14]. In addition, the activity, negative = inhibition in assay [10] is 0.94% [at 19 µM]. In assay [15], the cAMP activity change was -4.84% [at 18.9 µM, hits give high values].

For `CC(COc1ccc(Oc2ccccc2)cc1)Oc1ccccn1` (stereo not given), the outcome in [1], in assay [4], in [7] and in assay [9] was inactive. The Potency result in [19], in assay [5], in assay [6], in assay [8], in [10] and in [11] was “inactive” throughout. Besides, the Potency entry in [12], in assay [20], in [13], in [15] and in [17] was “inactive” throughout.

On to `COP(=S)(OC)Oc1ccc(S(N)(=O)=O)cc1`, for which the outcome in [1], in [18], in [4], in assay [7] and in assay [9] was inactive. For the same compound, the Potency result in assay [2], in assay [3], in assay [5], in [6], in assay [8] and in assay [10] was “inactive” each time. In addition, the Potency entry in assay [11], in [12], in [13], in assay [14], in [15] and in [16] was “inactive” throughout.

As for `CCCCc1ccc(O)cc1`, the result in [1], in assay [4], in assay [7] and in [9] was inactive. Moreover, the Potency result in assay [2], in assay [3], in assay [5], in assay [6], in assay [8] and in assay [10] was “inactive” throughout. Also, the Potency entry in assay [11], in assay [12], in assay [13], in [14], in assay [15] and in assay [16] was “inactive” throughout.

These data come from PubChem BioAssay (Tox21).
